PPARg SRC-3 ag – PPARgamma-driven SRC-3 recruitment agonism. biochemical PPARgamma/SRC-3 coactivator recruitment assay. activation, % at 8 µM. 200,000 compounds, 0.26% hits. AID 731; in the data active means activation above about 23%;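 further: 0% = DMSO and 100% = reference agonist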
Target sequence (P37231 whole entry, looked up): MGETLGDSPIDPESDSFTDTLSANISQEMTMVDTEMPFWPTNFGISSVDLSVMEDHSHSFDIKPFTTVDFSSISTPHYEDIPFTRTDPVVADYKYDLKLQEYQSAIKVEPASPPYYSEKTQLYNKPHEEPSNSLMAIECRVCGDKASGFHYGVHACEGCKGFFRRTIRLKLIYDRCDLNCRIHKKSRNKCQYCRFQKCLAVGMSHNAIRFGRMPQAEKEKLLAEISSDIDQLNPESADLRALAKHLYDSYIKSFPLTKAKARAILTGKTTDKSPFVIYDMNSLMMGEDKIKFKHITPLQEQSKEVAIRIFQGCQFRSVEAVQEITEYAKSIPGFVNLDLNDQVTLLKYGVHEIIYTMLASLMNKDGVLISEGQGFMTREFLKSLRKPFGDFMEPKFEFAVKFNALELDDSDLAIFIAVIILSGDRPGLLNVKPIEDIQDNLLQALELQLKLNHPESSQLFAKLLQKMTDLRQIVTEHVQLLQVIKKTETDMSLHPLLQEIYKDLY
SRC3 TRFRET art – flags TR-FRET format artefacts in PPARgamma SRC-3 recruitment agonist screen | TR-FRET artefact counter-screen, PPARgamma/SRC-3 format; stronger effect = higher value | TR-FRET ratio at 8 µM | 99,000 compounds, 0.39% hits
SRC2 TRFRET art – TR-FRET artefact, counter-screen to PPARgamma/SRC-2 agonist assay. AID 1049. TR-FRET ratio at 8 µM. 200,000 compounds, 0.4% hits. stronger effect = higher value
PPARg SRC-2 ag – promotes SRC-2 coactivator recruitment by human PPARgamma | P37231 | PPARgamma LBD-SRC-2 recruitment, biochemical | activation, % at 8 µM | 200,000 compounds, 0.34% hits | AID 1032; in the data active means activation above about 22%;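 further: 0% = vehicle and 100% = reference agonist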
PPARg SRC-1 ag – agonists of human PPARgamma SRC-1 coactivator recruitment. 200,000 compounds, 0.41% hits. PPARgamma-SRC-1 coactivator recruitment biochemical assay. AID 631. activation, % at 8 µM; in the data active means activation above about 19%;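 further: 0% = DMSO and 100% = reference agonist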
SRC1 TRFRET art – flags TR-FRET format artefacts in PPARgamma SRC-1 recruitment agonist screen; TR-FRET detection artefact counter-screen, emission ratio; stronger effect = higher value; TR-FRET ratio at 8 µM; 99,000 compounds, 0.34% hits; in the data active means TR-FRET ratio above about 2300
An asterisk follows results filed as active. Rows were chosen to be rich in hits. Some 0.9% of all compounds tested hit in one or more screens of this group. Unless noted, no stated cut-off is given here; in the data, active means TR-FRET ratio above about 2000; inactive means the rest.

Screening CCOC(=O)c1sc2nc3c(SCC(=O)O)cc(C(=O)c4ccccc4O)cn3c(=O)c2c1C returned PPARg SRC-3 ag 2, SRC3 TRFRET art 1620, SRC2 TRFRET art 1647, PPARg SRC-2 ag 4, PPARg SRC-1 ag 2 and SRC1 TRFRET art 1804.
`Cn1cccc1-c1nc2ccc(NC(=O)c3ccccc3)cc2[nH]1` gave PPARg SRC-3 ag 7, SRC2 TRFRET art 1614, PPARg SRC-2 ag 26* and PPARg SRC-1 ag 1.
CCc1ccc(N/C(N)=N/c2nc(CSc3ccccn3)cc(=O)[nH]2)cc1 was read as PPARg SRC-3 ag 5, SRC3 TRFRET art 2114*, SRC2 TRFRET art 1924, PPARg SRC-2 ag 17, PPARg SRC-1 ag 5 and SRC1 TRFRET art 2062.
`O=C(CSc1nnc(C2CC2)n1Cc1ccco1)NCC(F)(F)F` gave PPARg SRC-3 ag 0, SRC3 TRFRET art 1469, SRC2 TRFRET art 1660, PPARg SRC-2 ag 4, PPARg SRC-1 ag 2 and SRC1 TRFRET art 2315*.
`COc1ccccc1Nc1nc(C)cc(=O)[nH]1` gave PPARg SRC-3 ag 6, SRC2 TRFRET art 1643, PPARg SRC-2 ag -5 and PPARg SRC-1 ag 7.
`Cc1ccc(-c2[nH]c(=S)[nH]c(=O)c2C#N)cc1` gave PPARg SRC-3 ag 18, SRC3 TRFRET art 2293*, SRC2 TRFRET art 2179*, PPARg SRC-2 ag -4, PPARg SRC-1 ag -18 and SRC1 TRFRET art 2571*.
`CCCC(C)NC(=O)COc1ccc(Sc2ccc(OCC(=O)NC(C)CCC)cc2)cc1` (configuration not stated) gave PPARg SRC-3 ag -2, SRC3 TRFRET art 1544, SRC2 TRFRET art 1669, PPARg SRC-2 ag 7, PPARg SRC-1 ag 2 and SRC1 TRFRET art 1733.
Screening C/C(=C\C(=O)c1sccc1Cl)N(C)C returned PPARg SRC-3 ag 0, SRC3 TRFRET art 1548, SRC2 TRFRET art 1509, PPARg SRC-2 ag 4, PPARg SRC-1 ag 7 and SRC1 TRFRET art 2099.
For O=C1C2CCCN2c2ccc(S(=O)(=O)N3CCOCC3)cc2N1Cc1cccc(C(F)(F)F)c1 (configuration not stated) the results were PPARg SRC-3 ag 5, SRC2 TRFRET art 1640, PPARg SRC-2 ag 6 and PPARg SRC-1 ag 4.
CC(C)c1nnc(NC(=O)c2cccc(NC(=O)C(F)(F)F)c2)s1 was read as PPARg SRC-3 ag 4, SRC3 TRFRET art 1623, SRC2 TRFRET art 1976*, PPARg SRC-2 ag 7, PPARg SRC-1 ag 4 and SRC1 TRFRET art 1816.
For N#Cc1ccccc1Sc1ccccc1C(=O)OCC(=O)NC12CC3CC(CC(C3)C1)C2 the results were PPARg SRC-3 ag 1, SRC3 TRFRET art 3416*, SRC2 TRFRET art 2682*, PPARg SRC-2 ag -11, PPARg SRC-1 ag 0 and SRC1 TRFRET art 2330*.
COc1ccc(Oc2nc(OC)cc(OC)n2)cc1 was read as PPARg SRC-3 ag 5, SRC3 TRFRET art 1711, SRC2 TRFRET art 1530, PPARg SRC-2 ag 9, PPARg SRC-1 ag 2 and SRC1 TRFRET art 1836.
For CC(C)(C)c1cc(C(=S)N2CCN(CCO)CC2)cc(C(C)(C)C)c1O the results were PPARg SRC-3 ag 28*, SRC2 TRFRET art 1569, PPARg SRC-2 ag 10 and PPARg SRC-1 ag 6.
For O=C(CSc1nnc(-c2ccc(S(=O)(=O)N3CCOCC3)cc2)o1)c1ccccc1F the results were PPARg SRC-3 ag -2, SRC2 TRFRET art 1586, PPARg SRC-2 ag 1 and PPARg SRC-1 ag 3.
Screening COc1ccc(C(=O)Nc2cc(C)c3c(=O)oc4ccccc4c3n2)cc1 returned PPARg SRC-3 ag -5, SRC2 TRFRET art 1536, PPARg SRC-2 ag 1 and PPARg SRC-1 ag 24*.
`COc1ccc(/C(C)=N/N=C2/NC(=O)CC(C(=O)O)S2)cc1` (configuration not stated) gave PPARg SRC-3 ag -1, SRC3 TRFRET art 1614, SRC2 TRFRET art 1565, PPARg SRC-2 ag -3, PPARg SRC-1 ag -8 and SRC1 TRFRET art 1477.
Screening COc1ccc(C2CC(=O)c3c([nH]c(C(=O)OC(C)C)c3C)C2)cc1OC (configuration not stated) returned PPARg SRC-3 ag 32*, SRC3 TRFRET art 3447*, SRC2 TRFRET art 1553, PPARg SRC-2 ag -3, PPARg SRC-1 ag -2 and SRC1 TRFRET art 1581.
Cc1nnc(SCc2ccccc2)n1N was read as PPARg SRC-3 ag -9, SRC3 TRFRET art 1541, SRC2 TRFRET art 1367, PPARg SRC-2 ag 3, PPARg SRC-1 ag 22* and SRC1 TRFRET art 2275.
CS(=O)(=O)N(CC(=O)NCc1ccncc1)Cc1ccc(Cl)cc1 was read as PPARg SRC-3 ag 28*, SRC2 TRFRET art 1331, PPARg SRC-2 ag 5 and PPARg SRC-1 ag -5.
`CCCc1cc(=O)[nH]c(SCC(=O)N(C)Cc2ccccc2)n1` gave PPARg SRC-3 ag 5, SRC2 TRFRET art 1409, PPARg SRC-2 ag 9 and PPARg SRC-1 ag 3.
CCOc1ccc2[nH]c(=O)c(C(c3nnnn3C3CCCCC3)N3CCN(CC)CC3)cc2c1 (configuration not stated) was read as PPARg SRC-3 ag -1, SRC2 TRFRET art 1638, PPARg SRC-2 ag 1 and PPARg SRC-1 ag 5.
`CCOC(=O)c1sc(=NC(=O)c2cccc(OC)c2)n(C)c1C` gave PPARg SRC-3 ag -5, SRC2 TRFRET art 1534, PPARg SRC-2 ag -1 and PPARg SRC-1 ag 80*.
Screening Cc1ccc(N2C(=O)C3CCC(c4ccccc4)CC3C2=O)cc1 (configuration not stated) returned PPARg SRC-3 ag 0, SRC3 TRFRET art 1599, SRC2 TRFRET art 1420, PPARg SRC-2 ag -3, PPARg SRC-1 ag 37* and SRC1 TRFRET art 2647*.
Screening CCOc1ccc(S(=O)(=O)Nc2ccccc2C(=O)NCc2ccco2)cc1 returned PPARg SRC-3 ag 10, SRC2 TRFRET art 1630, PPARg SRC-2 ag 5 and PPARg SRC-1 ag 9.
`O=C(c1cc(-c2cccs2)nc2ccccc12)N1CCN(S(=O)(=O)c2cccc(F)c2)CC1` gave PPARg SRC-3 ag 17, SRC2 TRFRET art 2309*, PPARg SRC-2 ag 11 and PPARg SRC-1 ag 11.
`CN1CCN(C(=O)CCCOc2cc(=O)n(C)c3ccccc23)CC1` gave PPARg SRC-3 ag 6, SRC2 TRFRET art 1511, PPARg SRC-2 ag 7 and PPARg SRC-1 ag 6.
Cc1ccc(SCc2ccc(C(=O)NCc3ccncc3)cc2)cc1 was read as PPARg SRC-3 ag 6, SRC2 TRFRET art 1581, PPARg SRC-2 ag 8 and PPARg SRC-1 ag -8.
Screening CC1CCCN(C(=O)c2ccc3c(c2NCCO)C(=O)c2ccccc2C3=O)C1 (configuration not stated) returned PPARg SRC-3 ag 17, SRC2 TRFRET art 1480, PPARg SRC-2 ag 15 and PPARg SRC-1 ag 8.
Screening O=C(COC(=O)COc1ccccc1)NC1CCCc2ccccc21 (configuration not stated) returned PPARg SRC-3 ag 7, SRC3 TRFRET art 1770, SRC2 TRFRET art 1588, PPARg SRC-2 ag 10, PPARg SRC-1 ag 4 and SRC1 TRFRET art 2152.

Bioassay records (PubChem BioAssay)
